Measurements taken from the supplement of paper PMC8728848.
This excerpt belongs to a sample that is enriched for the strongest signals.

Key:
Test in all cases: glycan array binding signal (z-score within array); higher = stronger binding
Settings in all cases: glycan notation: IUPAC condensed, linker removed
Fuc(a1-2)Gal(b1-3)GalNAc = biological target: Fuc(a1-2)Gal(b1-3)GalNAc
In short: (§1)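 Arrays were curated from the Consortium for Functional Glycomics database, 3228 in total, and kept only where the protein sequence was available. Binding is expressed as a within-array Z-score. This score was averaged across arrays of the same protein sequence at different concentrations or buffers and across linkers, and negative values can be read as non-binding.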

[1] = biological target: Fuc(a1-2)Gal(b1-3)GalNAc(a1-3)[Fuc(a1-2)]Gal(b1-4)GlcNAc
In short: as §1

[2] = biological target: Fuc(a1-2)Gal(b1-3)GalNAc(b1-3)Gal(a1-4)Gal(b1-4)Glc
In short: as §1

[3] = biological target: Fuc(a1-2)Gal(b1-3)GlcNAc(b1-2)Man(a1-3)[Fuc(a1-2)Gal(b1-3)GlcNAc(b1-2)Man(a1-6)]Man(b1-4)GlcNAc(b1-4)GlcNAc
In short: as §1

[4] = biological target: Fuc(a1-2)Gal(b1-3)GlcNAc(b1-3)Gal(b1-4)Glc
In short: as §1

[5] = biological target: Fuc(a1-2)Gal(b1-3)GlcNAc(b1-3)GalNAc
In short: as §1

[6] = biological target: Fuc(a1-2)Gal(b1-3)[Fuc(a1-4)]GlcNAc(b1-2)Man(a1-3)[Fuc(a1-2)Gal(b1-3)[Fuc(a1-4)]GlcNAc(b1-2)Man(a1-3)]Man(b1-4)GlcNAc(b1-4)GlcNAc
In short: as §1

[7] = biological target: Fuc(a1-2)Gal(b1-4)[Fuc(a1-3)]GlcNAc(b1-2)[Fuc(a1-2)Gal(b1-4)[Fuc(a1-3)]GlcNAc(b1-4)]Man(a1-3)[Fuc(a1-2)Gal(b1-4)[Fuc(a1-3)]GlcNAc(b1-2)Man(a1-6)]Man(b1-4)GlcNAc(b1-4)GlcNAc
In short: as §1

Fuc(a1-2)Gal6S(b1-4)Glc = biological target: Fuc(a1-2)Gal6S(b1-4)Glc
In short: as §1

[8] = biological target: Fuc(a1-2)Gal6S(b1-4)Glc6S
In short: as §1

[9] = biological target: Fuc(a1-2)[Gal(a1-3)]Gal(b1-3)GalNAc(b1-3)Gal(a1-4)Gal(b1-4)Glc
In short: as §1

[10] = biological target: Fuc(a1-2)[Gal(a1-3)]Gal(b1-4)GlcNAc(b1-2)Man(a1-3)[Fuc(a1-2)[Gal(a1-3)]Gal(b1-4)GlcNAc(b1-2)Man(a1-6)]Man(b1-4)GlcNAc(b1-4)GlcNAc
In short: as §1

[11] = biological target: Fuc(a1-2)[GalNAc(a1-3)]Gal(b1-3)GlcNAc(b1-6)GalNAc
In short: as §1

[12] = biological target: Fuc(a1-2)[GalNAc(a1-3)]Gal(b1-4)GlcNAc(b1-3)Gal(b1-4)GlcNAc
In short: as §1

[13] = biological target: Fuc(a1-2)[GalNAc(a1-3)]Gal(b1-4)GlcNAc(b1-3)Gal(b1-4)GlcNAc(b1-3)Gal(b1-4)GlcNAc
In short: as §1

[14] = biological target: Fuc(a1-2)[GalNAc(a1-3)]Gal(b1-4)GlcNAc(b1-6)GalNAc
In short: as §1

[15] = biological target: Fuc(a1-2)[GalNAc(a1-3)]Gal(b1-4)[Fuc(a1-3)]GlcNAc
In short: as §1

Fuc(a1-3)GlcNAc = biological target: Fuc(a1-3)GlcNAc
In short: as §1

Gal(a1-3)Gal(b1-3)GlcNAc = biological target: Gal(a1-3)Gal(b1-3)GlcNAc
In short: as §1

[16] = biological target: Gal(a1-3)Gal(b1-3)GlcNAc(b1-6)GalNAc
In short: as §1

Gal(a1-3)Gal(b1-4)GlcNAc = biological target: Gal(a1-3)Gal(b1-4)GlcNAc
In short: as §1

Gal(b1-2)Gal = biological target: Gal(b1-2)Gal
In short: as §1

[17] = biological target: Gal(b1-3)GalNAc(a1-3)[Fuc(a1-2)]Gal(b1-4)GlcNAc
In short: as §1

[18] = biological target: Gal(b1-3)GlcNAc(b1-3)Gal(b1-4)GlcNAc
In short: as §1

[19] = biological target: Gal(b1-3)GlcNAc(b1-6)GalNAc
In short: as §1

Gal(b1-3)GlcNAc6S = biological target: Gal(b1-3)GlcNAc6S
In short: as §1

[20] = biological target: Gal(b1-3)[Fuc(a1-4)]GlcNAc(b1-2)Man
In short: as §1

[21] = biological target: Gal(b1-3)[Fuc(a1-4)]GlcNAc(b1-2)Man(a1-3)[Gal(b1-3)[Fuc(a1-4)]GlcNAc(b1-2)Man(a1-6)]Man(b1-4)GlcNAc(b1-4)[Fuc(a1-6)]GlcNAc
In short: as §1

[22] = biological target: Gal(b1-3)[GlcNAc(b1-6)]GalNAc
In short: as §1

[23] = biological target: Gal(b1-4)GlcNAc(b1-2)[Gal(b1-4)GlcNAc(b1-6)]Man(a1-6)[Gal(b1-4)GlcNAc(b1-2)Man(a1-3)]Man(b1-4)GlcNAc(b1-4)[Fuc(a1-6)]GlcNAc
In short: as §1

[24] = biological target: Gal(b1-4)GlcNAc(b1-3)Gal(b1-4)GlcNAc(b1-3)Gal(b1-4)GlcNAc(b1-3)Gal(b1-4)GlcNAc(b1-3)Gal(b1-4)GlcNAc(b1-2)Man(a1-3)[Gal(b1-4)GlcNAc(b1-3)Gal(b1-4)GlcNAc(b1-3)Gal(b1-4)GlcNAc(b1-3)Gal(b1-4)GlcNAc(b1-3)Gal(b1-4)GlcNAc(b1-2)Man(a1-6)]Man(b1-4)GlcNAc(b1-4)GlcNAc
In short: as §1

B1: Clec12b (Mus musculus), Q149M0 (protein)
chain: MSDEVTYATLMLQDSARVRGNQDGNNLRKEGHPAQSSLWRGAALSLMTLCLVLVTGLVTLATMFLQVSNDINSDSEKLSQLQKSIHPQQDNLSESLNSSRKSLTEESLQSQISALLERQEQMATKLCKEFLIHASDHKCNPCPKTWQWYGNSCYYFSINEEKSWSDSRKDCIDKNATLVKIDSTEERDLLQSQLSLTFSFFWLGLSWNSSGRNWLWEDGSFPPPTLFSDKELASFNGSRDCAYFERGNIYASRCSAEIPWICEKTASLVKTEDLD
glycan array binding signal (z-score) (Fuc(a1-2)Gal(b1-3)GalNAc): -0.451 | glycan array binding signal (z-score) [1]: 0.211 | glycan array binding signal (z-score) [2]: -0.395 | glycan array binding signal (z-score) [3]: 2.66 | glycan array binding signal (z-score) [4]: 3.25 | glycan array binding signal (z-score) [5]: -0.484 | glycan array binding signal (z-score) [6]: 2.58 | glycan array binding signal (z-score) [7]: 2.82 | glycan array binding signal (z-score) (Fuc(a1-2)Gal6S(b1-4)Glc): 0.808 | glycan array binding signal (z-score) [8]: -0.568 | glycan array binding signal (z-score) [9]: -0.052 | glycan array binding signal (z-score) [10]: 0.853 | glycan array binding signal (z-score) [11]: 4.57 | glycan array binding signal (z-score) [12]: -0.749 | glycan array binding signal (z-score) [13]: -0.115 | glycan array binding signal (z-score) [14]: 0.308 | glycan array binding signal (z-score) [15]: -0.288 | glycan array binding signal (z-score) (Fuc(a1-3)GlcNAc): -0.323 | glycan array binding signal (z-score) (Gal(a1-3)Gal(b1-3)GlcNAc): 5.35 | glycan array binding signal (z-score) [16]: -0.324 | glycan array binding signal (z-score) (Gal(a1-3)Gal(b1-4)GlcNAc): 0.53 | glycan array binding signal (z-score) (Gal(b1-2)Gal): 2.74 | glycan array binding signal (z-score) [17]: -0.587 | glycan array binding signal (z-score) [18]: -0.41 | glycan array binding signal (z-score) [19]: -0.588 | glycan array binding signal (z-score) (Gal(b1-3)GlcNAc6S): 0.486 | glycan array binding signal (z-score) [20]: 0.927 | glycan array binding signal (z-score) [21]: 3.71 | glycan array binding signal (z-score) [22]: -0.137 | glycan array binding signal (z-score) [23]: 0.226 | glycan array binding signal (z-score) [24]: 0.028
